# Reference: PubChem BioAssay (NCATS)
# “And” between values parts separate entries of the source, which are not always exact repeats. Equal entries are not always repeated. Unmarked numbers belong to inactive results. Inconclusive results are not listed. The list shows a part of the results. Where a call stands in place of a potency, no number is given. The source made the active and inactive calls. Unless noted, the call rests on the fitted dose curve; in most records, active means well fitted curve in the direction sought with a large enough effect; inconclusive means small, poorly fitted or top-dose-only effect, or another doubt; inactive means no such curve, though single readings can be large; an effect the other way counts as inactive or inconclusive.
# Columns and labels:
# [1] = target: Androgen receptor (Homo sapiens) (UniProt P10275); assay: qHTS assay for small molecule agonists of androgen receptor signaling (AID 588515; active means well fitted curve in the direction sought with a large enough effect in the signal ratio, with a control signal flat; the % refers to the signal ratio); conditions: AR-UAS-bla HEK293, beta-lactamase ratio, agonist 16 h; active compounds read high
# Procedure, shortened: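 Stimulation of an AR-responsive β-lactamase reporter in GripTite HEK293 cells was measured after 16 h compound exposure at 37 °C, via CCF4 fluorescence after 2 h RT. EC50 from Hill fits, normalized to R1881 at 30 nM.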
# [2] = target: Androgen receptor (Homo sapiens) (UniProt P10275); assay: qHTS assay for small molecule antagonists of androgen receptor signaling (AID 588516; active means well fitted curve in the direction sought with a large enough effect in the signal ratio, with a control signal flat, not every such curve was filed as active; the % refers to the signal ratio)
# Procedure, shortened: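 Compounds tested in titration against 10 nM R1881 in AR-responsive bla reporter HEK 293 cells; CCF4 fluorescence (460/530 nm) after 16 h exposure gave IC50 and efficacy.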
# [3] = qHTS assay to identify small molecules that stimulate interleukin-8 (IL-8) secretion (AID 651758; active means well fitted activation curve with a large enough effect in the signal ratio; the % refers to the signal ratio)
# Procedure, shortened: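 Compounds are added to THP-1 cells (2000 per well) and left 16 hrs at 37 C. A labeled anti-IL-8 antibody pair is then added, and IL-8 secretion is measured by time-resolved FRET after 1-3 hrs at room temperature.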
# [4] = target: Bile acid receptor (Homo sapiens) (UniProt Q96RI1); assay: qHTS assay for small molecule antagonists of farnesoid X receptor signaling (AID 588526; calls by dose curve)
# Procedure, shortened: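 Antagonist mode: titrated compounds tested against chenodeoxycholic acid stimulation (normalized to 50 uM CDCA and DMSO) in GeneBLAzer HEK293T cells for 16 h. Beta-lactamase read by CCF4 fluorescence; IC50 from Hill fits.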
# [5] = Confirmation and Secondary Assay for Modulators of Hemoglobin Beta Chain Splicing at IVS2 654 locus (AID 910);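 further: HeLa cells stably carrying EGFP split by mutant beta-globin IVS2-654 intron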
# Procedure, shortened: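 HeLa cells stably expressing EGFP interrupted by β-globin IVS2-654 intron, seeded overnight in Opti-MEM/2% FCS, then treated 2 days at 37 °C. Restored splicing read as total peak GFP intensity per well by laser scanning cytometry (488 nm excitation, 500–520 nm emission); 500 nM antisense PNA as control.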
# [6] = Confirmation and Secondary Assay for Modulators of Hemoglobin Beta Chain Splicing at IVS2 705 locus (AID 930);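 further: HeLa cells stably expressing the EGFP-705 splicing reporter; GFP fluorescence per well restored by corrected splicing of the IVS2-705 intron in EGFP; series mostly up to about 46 µM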
# Procedure, shortened: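 First, HeLa EGFP-705 cells are seeded at 500/well in Optimem with 2% FCS and left overnight. Next, compound or DMSO is added for 2 days. Finally wells are laser-scanned and total peak GFP intensity scored.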
# [7] = target: Peroxisome proliferator-activated receptor gamma (Homo sapiens) (UniProt P37231); assay: qHTS assay for small molecule antagonists of peroxisome proliferator-activated receptor gamma signaling (AID 588537; active means well fitted inhibition curve with a large enough effect in the signal ratio, with a control signal flat, not every such curve was filed as active; the % refers to the signal ratio;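 further: reporter cells co-stimulated with 50 nM rosiglitazone agonist during compound treatment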)
# Procedure, shortened: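 Read-out: CCF4 fluorescence (ex 405, em 460/530 nm) after 2 h at RT. Cells were HEK293 carrying a UAS-bla reporter and treated 16 h at 37 C with compound plus rosiglitazone (50 nM final). Normalized to rosiglitazone and DMSO.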
# [8] = tested on: HIV-1 nucleocapsid protein NCp7 (binding to TG oligonucleotide); assay: HIV Nucleocapsid (AID 346; call rule not given here;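 further: potency means the concentration at half of the fitted maximal effect; potency is for inhibitors that block NC binding and lower polarization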); conditions: HIV-1 NC / fluorescein-TGTGTGTG probe, fluorescence polarization
# Procedure, shortened: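 Inhibition of nucleocapsid binding to single-stranded 5'-TGTGTGTG probe (10 nM) was measured by fluorescence polarization after 1 hr at room temperature with 100 nM protein under high-salt, zinc-containing, reducing conditions.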
# [9] = Counterscreen for APE1 Inhibitors: Fluorescent Dye Displacement Assay (AID 2564);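 further: loss of thiazole orange fluorescence as the dye is displaced from duplex DNA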; further: potency means the concentration at half of the fitted maximal effect
# Procedure, shortened: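 Counterscreen flags promiscuous DNA binders: compounds displacing ThO from duplex DNA (abasic THF site, 50 nM) reduce 540 nm emission (480 nm excitation). ThO 250 nM final; Tris-HCl pH 7.5 with NaCl, MgCl2 and Tween-20.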
# [10] = target: Endonuclease 4 (Escherichia coli (strain K12)) (UniProt P0A6C1); assay: Counterscreen for APE1 Inhibitors: qHTS Assay for Inhibitors of Endonuclease IV (AID 2565); further: potency means the concentration at half of the fitted maximal effect
# Procedure, shortened: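 Read-out: fluorescence rise (ex 525/em 598 nm) from incision of a TAMRA/BHQ-2 double-stranded THF abasic-site substrate (50 nM), measured kinetically; third-minus-first read difference gave reaction progress. Enzyme 2 nM.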
# [11] = target: DNA repair nuclease/redox regulator APEX1 (Homo sapiens) (UniProt P27695); assay: Confirmation qHTS Assay for Inhibitors of the Human Apurinic/apyrimidinic Endonuclease 1 (APE1) (AID 2572); conditions: purified APE1, fluorogenic abasic-site DNA cleavage; further: potency means the concentration at half of the fitted maximal effect; nearly all actives have a fitted effect of over 30% in size
# Procedure, shortened: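 APE1 preincubated 15 min RT with compound; 50 nM TAMRA/BHQ-2 THF-abasic duplex added; kinetic fluorescence, 3 reads at 60 s intervals, Ex 525/Em 598; progress = read 3 minus read 1.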
# [12] = target: DNA repair nuclease/redox regulator APEX1 (Homo sapiens) (UniProt P27695); assay: qHTS FP-Based Assay for Inhibitors of the Human Apurinic/apyrimidinic Endonuclease 1 (APE1) (AID 2573)
# [13] = target: Lethal(3)malignant brain tumor-like protein 1 (Homo sapiens) (UniProt Q9Y468); assay: qHTS Assay for the Inhibitors of L3MBTL1: Hit Validation (AID 540279); conditions: L3MBTL1 methyl-lysine binding inhibition, biochemical qHTS; further: potency means the concentration at half of the fitted maximal effect; nearly all actives have a fitted effect of over 70% in size
# Procedure, shortened: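 L3MBTL1 (50 nM final) preformed 30 min with biotinylated H3(1-15)K9me1 peptide (75 nM), then compound 30 min at room temperature. Streptavidin donor and nickel chelate acceptor AlphaScreen beads (10 ug/mL each final) added for 30 min before read.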
# [14] = qHTS Assay for Inhibitors of Fructose-1,6-bisphosphate Aldolase from Giardia Lamblia: Giardia lamblia growth inhibition (AID 2785); further: nearly all actives have a fitted effect of over 70% in size
# Procedure, shortened: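 G. lamblia WB trophozoites (100 cells/well) were grown with compound at 37C for 48 h in modified TYI-S-33 medium, pH 7.0. Growth was measured by ATPlite luminescence after 20 min at room temperature.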
# [15] = qHTS Assay for Inhibitors of Fructose-1,6-bisphosphate Aldolase from Giardia Lamblia: Mammalian cellular toxicity (AID 2786);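 further: compound exposure lasted 48 h before reading; nearly all actives have a fitted effect of over 60% in size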
# Procedure, shortened: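 CHO cells seeded at 250 cells/well with pin-tool-added compound, incubated 48 h at 37 °C, 5% CO2. Viability read as ATP content by ATPlite luminescence after 20 min.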
# [16] = target: Fructose-bisphosphate aldolase (Giardia intestinalis (strain ATCC 50803 / WB clone C6)) (UniProt A8B2U2); assay: qHTS Assay for Inhibitors of Fructose-1,6-bisphosphate Aldolase from Giardia Lamblia: Primary screen confirmation (AID 2787);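 further: aldolase product measured through coupled diaphorase step turning resazurin into fluorescent resorufin; series mostly up to about 58 µM; nearly all actives have a fitted effect of over 45% in size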
# Procedure, shortened: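 FBPA (40 nM in enzyme reagent, with 30 uM ZnCl2) was preincubated 10 min at RT with compound up to 57.5 uM final. Substrate plus coupled detection system was then added, and fluorescence (525/598 nm) was read after 20 min at RT.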
# [17] = target: Fructose-bisphosphate aldolase A (Oryctolagus cuniculus) (UniProt P00883); assay: qHTS Assay for Inhibitors of Fructose-1,6-bisphosphate Aldolase from Giardia Lamblia: Rabbit FBPA Selectivity (AID 2794); further: nearly all actives have a fitted effect of over 60% in size
# Procedure, shortened: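 To triage Class I aldolase inhibitors, rabbit FBPA activity is followed through a glyceraldehyde-3-phosphate-linked enzyme cascade feeding AmpLite Red. Compounds (up to 57.5 uM final) sit 10 min with coupling enzymes before substrate; fluorescence is read 20 min later.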
# [18] = qHTS Assay for Inhibitors of Fructose-1,6-bisphosphate Aldolase from Giardia Lamblia: Coupling assay counterscreen confirmation (AID 2795); further: nearly all actives have a fitted effect of over 55% in size
# Procedure, shortened: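 Coupling enzymes were first exposed to test compounds (final up to 57.5 uM) for 10 min at room temperature. A substrate plus coupling-system plus AmpLite Red mixture was then added, and after 20 more minutes fluorescence was measured at 525/598 nm.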
# [19] = target: Cytochrome P450 3A4 (Homo sapiens) (UniProt P08684); assay: qHTS Assay for Activators of Cytochrome P450 3A4 (AID 885); further: nearly all actives have a fitted effect of over 65% in size
# Procedure, shortened: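 Luminescent readout of luciferin formed from 25 uM Luciferin-PPXE (KM level) by 20 nM CYP3A4 in 200 mM KPO4, with 60 min NADPH-driven reaction at room temperature after 10 min compound exposure. Ketoconazole (57 uM) defined 100% inhibition.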
# Fructose-bisphosphate aldolase A (Oryctolagus cuniculus), sequence (P00883 whole entry, looked up): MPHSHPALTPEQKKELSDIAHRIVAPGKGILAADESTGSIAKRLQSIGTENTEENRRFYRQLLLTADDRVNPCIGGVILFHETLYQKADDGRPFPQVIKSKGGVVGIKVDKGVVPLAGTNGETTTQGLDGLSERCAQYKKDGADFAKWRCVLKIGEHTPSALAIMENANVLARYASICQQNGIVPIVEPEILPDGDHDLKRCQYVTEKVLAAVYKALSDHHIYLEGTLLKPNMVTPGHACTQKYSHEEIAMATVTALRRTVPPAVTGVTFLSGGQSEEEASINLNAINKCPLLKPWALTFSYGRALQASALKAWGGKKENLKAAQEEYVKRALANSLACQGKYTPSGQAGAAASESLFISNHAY
# Fructose-bisphosphate aldolase (Giardia intestinalis (strain ATCC 50803 / WB clone C6)), sequence (A8B2U2 whole entry, looked up): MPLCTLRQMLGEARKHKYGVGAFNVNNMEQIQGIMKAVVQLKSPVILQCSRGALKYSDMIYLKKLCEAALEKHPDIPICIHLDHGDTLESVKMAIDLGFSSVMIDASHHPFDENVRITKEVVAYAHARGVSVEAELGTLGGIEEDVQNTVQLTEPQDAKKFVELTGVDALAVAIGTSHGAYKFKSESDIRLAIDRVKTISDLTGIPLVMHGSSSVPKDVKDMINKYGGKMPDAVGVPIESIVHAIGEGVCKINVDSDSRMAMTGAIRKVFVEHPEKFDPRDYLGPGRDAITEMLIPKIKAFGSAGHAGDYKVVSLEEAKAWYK
# DNA repair nuclease/redox regulator APEX1 (Homo sapiens), sequence (P27695 whole entry, looked up): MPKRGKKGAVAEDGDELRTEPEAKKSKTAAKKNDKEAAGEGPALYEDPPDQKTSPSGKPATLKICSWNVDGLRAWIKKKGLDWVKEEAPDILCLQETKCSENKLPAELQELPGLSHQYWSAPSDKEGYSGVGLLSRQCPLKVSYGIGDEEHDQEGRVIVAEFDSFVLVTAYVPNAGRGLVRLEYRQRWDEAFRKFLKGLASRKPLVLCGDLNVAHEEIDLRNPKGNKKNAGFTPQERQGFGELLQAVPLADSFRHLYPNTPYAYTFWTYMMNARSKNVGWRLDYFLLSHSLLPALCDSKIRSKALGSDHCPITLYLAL
# Peroxisome proliferator-activated receptor gamma (Homo sapiens), sequence (P37231 whole entry, looked up): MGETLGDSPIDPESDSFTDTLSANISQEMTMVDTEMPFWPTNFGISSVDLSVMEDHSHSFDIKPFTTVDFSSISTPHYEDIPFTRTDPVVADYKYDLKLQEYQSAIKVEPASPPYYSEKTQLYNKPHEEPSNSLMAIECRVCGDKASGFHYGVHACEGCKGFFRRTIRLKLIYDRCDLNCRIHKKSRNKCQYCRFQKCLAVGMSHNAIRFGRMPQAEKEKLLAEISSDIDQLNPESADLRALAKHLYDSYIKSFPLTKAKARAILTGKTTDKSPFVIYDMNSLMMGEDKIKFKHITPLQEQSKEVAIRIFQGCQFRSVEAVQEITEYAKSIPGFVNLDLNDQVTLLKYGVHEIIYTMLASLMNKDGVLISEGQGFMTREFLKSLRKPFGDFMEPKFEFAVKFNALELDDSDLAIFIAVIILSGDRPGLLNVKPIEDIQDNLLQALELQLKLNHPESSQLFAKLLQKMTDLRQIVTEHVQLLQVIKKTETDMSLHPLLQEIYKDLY
# Bile acid receptor (Homo sapiens), sequence (Q96RI1 whole entry, looked up): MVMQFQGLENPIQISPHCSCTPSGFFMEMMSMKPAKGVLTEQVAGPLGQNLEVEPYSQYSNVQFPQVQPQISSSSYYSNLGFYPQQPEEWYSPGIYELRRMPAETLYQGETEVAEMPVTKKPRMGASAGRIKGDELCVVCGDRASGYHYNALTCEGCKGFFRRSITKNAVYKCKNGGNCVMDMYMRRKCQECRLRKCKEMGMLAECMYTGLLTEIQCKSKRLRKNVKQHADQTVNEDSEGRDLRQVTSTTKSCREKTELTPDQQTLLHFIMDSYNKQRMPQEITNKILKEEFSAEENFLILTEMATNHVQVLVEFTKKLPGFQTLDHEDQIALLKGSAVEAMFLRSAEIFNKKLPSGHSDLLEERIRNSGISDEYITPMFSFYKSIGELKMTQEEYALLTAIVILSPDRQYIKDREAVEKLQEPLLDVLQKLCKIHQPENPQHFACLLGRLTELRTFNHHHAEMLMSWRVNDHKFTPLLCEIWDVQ
# Androgen receptor (Homo sapiens), sequence (P10275 whole entry, looked up): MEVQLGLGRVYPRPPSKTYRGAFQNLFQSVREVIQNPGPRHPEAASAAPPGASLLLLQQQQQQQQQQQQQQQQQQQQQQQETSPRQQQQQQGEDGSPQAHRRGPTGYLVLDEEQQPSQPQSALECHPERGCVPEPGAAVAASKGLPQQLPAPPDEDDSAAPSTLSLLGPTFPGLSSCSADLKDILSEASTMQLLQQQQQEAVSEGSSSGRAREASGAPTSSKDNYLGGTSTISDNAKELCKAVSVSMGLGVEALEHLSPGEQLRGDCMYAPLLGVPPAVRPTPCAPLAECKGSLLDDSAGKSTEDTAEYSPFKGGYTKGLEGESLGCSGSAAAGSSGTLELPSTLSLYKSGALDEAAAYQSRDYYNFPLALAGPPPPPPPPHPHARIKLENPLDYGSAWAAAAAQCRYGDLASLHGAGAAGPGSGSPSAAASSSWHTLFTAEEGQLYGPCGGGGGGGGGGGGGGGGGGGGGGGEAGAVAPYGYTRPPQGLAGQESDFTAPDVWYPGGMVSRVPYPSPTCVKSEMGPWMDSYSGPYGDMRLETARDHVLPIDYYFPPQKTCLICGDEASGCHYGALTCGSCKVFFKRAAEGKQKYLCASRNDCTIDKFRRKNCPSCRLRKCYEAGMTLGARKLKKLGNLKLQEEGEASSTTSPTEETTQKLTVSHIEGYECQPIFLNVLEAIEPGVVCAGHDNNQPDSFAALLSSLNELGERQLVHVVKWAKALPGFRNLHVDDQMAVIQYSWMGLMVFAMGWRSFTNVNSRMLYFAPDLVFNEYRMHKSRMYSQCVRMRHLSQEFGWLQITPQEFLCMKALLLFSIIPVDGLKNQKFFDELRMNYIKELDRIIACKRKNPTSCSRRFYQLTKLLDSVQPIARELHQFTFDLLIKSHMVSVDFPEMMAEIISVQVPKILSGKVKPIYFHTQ
# Lethal(3)malignant brain tumor-like protein 1 (Homo sapiens), sequence (Q9Y468 whole entry, looked up): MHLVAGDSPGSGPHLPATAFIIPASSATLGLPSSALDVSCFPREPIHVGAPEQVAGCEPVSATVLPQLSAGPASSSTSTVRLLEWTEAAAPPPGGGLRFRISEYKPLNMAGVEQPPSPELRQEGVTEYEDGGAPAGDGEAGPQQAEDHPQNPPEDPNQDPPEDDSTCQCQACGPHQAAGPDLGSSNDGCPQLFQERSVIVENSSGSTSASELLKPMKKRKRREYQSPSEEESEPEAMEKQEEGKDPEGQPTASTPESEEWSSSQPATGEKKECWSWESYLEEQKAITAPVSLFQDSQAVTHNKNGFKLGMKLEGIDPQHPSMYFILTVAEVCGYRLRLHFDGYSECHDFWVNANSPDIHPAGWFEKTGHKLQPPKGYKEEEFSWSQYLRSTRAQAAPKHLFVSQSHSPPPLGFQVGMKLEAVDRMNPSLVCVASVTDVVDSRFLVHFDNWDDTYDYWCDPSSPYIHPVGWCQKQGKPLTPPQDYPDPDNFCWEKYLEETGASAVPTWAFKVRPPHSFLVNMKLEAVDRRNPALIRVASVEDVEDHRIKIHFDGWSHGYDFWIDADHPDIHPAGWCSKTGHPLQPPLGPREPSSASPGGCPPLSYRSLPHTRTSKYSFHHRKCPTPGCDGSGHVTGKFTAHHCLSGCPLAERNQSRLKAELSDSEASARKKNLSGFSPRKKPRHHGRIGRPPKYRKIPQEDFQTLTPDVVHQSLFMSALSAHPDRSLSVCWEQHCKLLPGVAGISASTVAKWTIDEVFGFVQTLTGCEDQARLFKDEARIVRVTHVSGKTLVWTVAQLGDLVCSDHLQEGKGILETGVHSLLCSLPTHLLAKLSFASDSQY
# Cytochrome P450 3A4 (Homo sapiens), sequence (P08684 whole entry, looked up): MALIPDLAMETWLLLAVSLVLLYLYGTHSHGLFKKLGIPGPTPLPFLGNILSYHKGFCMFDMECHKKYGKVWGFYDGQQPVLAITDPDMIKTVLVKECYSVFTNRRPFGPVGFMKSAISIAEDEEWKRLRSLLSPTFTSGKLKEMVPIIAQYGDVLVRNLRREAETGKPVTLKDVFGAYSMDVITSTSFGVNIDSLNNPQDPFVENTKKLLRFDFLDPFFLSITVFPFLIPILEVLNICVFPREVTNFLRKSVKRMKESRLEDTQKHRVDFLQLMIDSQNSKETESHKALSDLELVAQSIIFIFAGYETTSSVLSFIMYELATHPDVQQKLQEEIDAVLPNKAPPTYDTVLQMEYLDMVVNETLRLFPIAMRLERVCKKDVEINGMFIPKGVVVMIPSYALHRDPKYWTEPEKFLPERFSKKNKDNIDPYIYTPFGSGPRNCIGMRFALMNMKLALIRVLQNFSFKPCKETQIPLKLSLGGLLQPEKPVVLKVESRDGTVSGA
compound,measurement,setting,value
O=[N+]([O-])c1cccc2c([N+](=O)[O-])cccc12,activation,[1],1.43%
same,outcome,[2],inactive
same,Potency,[3],inactive
O=[N+]([O-])c1cc(Cl)c(Cl)c(Cl)c1,outcome,[4],inactive
CCOP(=S)(OCC)Oc1nc(Cl)c(Cl)cc1Cl,outcome,[5],inactive
same,outcome,[6],inactive
same,activation,[1],5.31% and -6.07%
same,outcome,[2],inactive
same,outcome,[4],inactive
same,Potency,[7],inactive
O=C(O)C(Br)Br,outcome,[4],inactive
same,Potency,[7],inactive
N#CC(Br)Br,Potency,[7],inactive
COc1ccccc1CNc1nc(-c2ccc3c(c2)OCO3)nc2ccccc12,Potency,[8],> 20 µM
COc1ncc2nc(-c3ccccc3)c(=O)n(Cc3cccs3)c2n1,Potency,[8],> 20 µM
CN1CCN(c2ncc3nc(-c4ccccc4)c(=O)n(Cc4cccs4)c3n2)CC1,Potency,[8],> 20 µM
COC(=O)N1CCC2(CC1)CCN(c1ccccc1)CC2,Potency,[8],> 20 µM
Brc1ccc(Oc2ccc(Br)cc2Br)c(Br)c1,Potency,[7],inactive
Cc1c(C(=O)O)cccc1-n1c(C)cc(/C=C2\C(=O)NC(=O)N(c3ccc4c(c3)OCO4)C2=O)c1C,Potency,[9],inactive
same,Potency,[10],inactive
same,Potency,[11],12.6 µM (active)
same,outcome,[12],inactive
same,Potency,[13],1.68 µM (active)
O=c1c(-c2ccc(F)cc2)nc2cnc(N3CCOCC3)nc2n1Cc1cccs1,Potency,[8],> 20 µM
O=C(O)c1cc[c]([Sb](=[O])([OH])[OH])cc1[N+](=O)[O-],Potency,[10],10 µM (active)
same,Potency,[11],0.0562 µM (active)
O=S(=O)(c1ccccc1)N1CCC2(CC1)CN(c1ccccc1)C2,Potency,[8],> 20 µM
COc1ccc(CNCCc2c[nH]c3ccccc23)cc1OC,"activity change, negative = inhibition",[14],0.258% [at 10.4 µM]
same,outcome,[15],inactive
same,outcome,[16],inactive
same,outcome,[17],inactive
same,outcome,[18],inactive
COc1ccc(Oc2ncc3nc(-c4cccc(C#N)c4)c(=O)n(CCC#N)c3n2)cc1,Potency,[8],> 20 µM
O=c1c(-c2ccc(Cl)cc2)nc2cnc(N3CCNCC3)nc2n1-c1ccccc1,Potency,[8],> 20 µM
CN(C)C(=O)c1ccc(-c2cc(-n3ccnc3)ncn2)cc1,Potency,[8],> 20 µM
COc1ccc(CNc2nc(-c3cccc(NS(C)(=O)=O)c3)nc3ccccc23)c(OC)c1,Potency,[8],> 20 µM
O=C(OCC1O[C@@H](OC(=O)c2cc(O)c(O)c(O)c2)[C@@H](OC(=O)c2cc(O)c(O)c(O)c2)[C@@H](OC(=O)c2cc(O)c(O)c(O)c2)[C@@H]1OC(=O)c1cc(O)c(O)c(O)c1)c1cc(O)c(O)c(O)c1 (stereo partly drawn),Potency,[9],3.98 µM (active)
same,Potency,[11],0.0063 µM (active)
c1ccc2c(N3CCNCC3)nc(-c3ccc4c(c3)OCO4)nc2c1,Potency,[8],> 20 µM
N#Cc1cccc(NC(=O)N2CC3(CCN(C(=O)c4cccc(F)c4)CC3)C2)c1,Potency,[8],> 20 µM
CN(C)c1ccc(-c2nc(NC3CCNCC3)c3ccccc3n2)cc1,Potency,[8],> 20 µM
CCCCC(=O)N/N=C/c1c(O)n(-c2ccccc2)c(=O)[nH]c1=O,outcome,[14],inactive
same,outcome,[15],inactive
same,outcome,[16],inactive
same,outcome,[17],inactive
same,outcome,[18],inactive
COCCn1c(=O)cnc2cnc(N3CCNCC3)nc21,Potency,[8],> 20 µM
COc1ccccc1CN1CCN(C(=O)Cc2ccccc2)CC1,outcome,[14],inactive
same,outcome,[15],inactive
same,outcome,[16],inactive
same,outcome,[17],inactive
same,outcome,[18],inactive
N#Cc1cccc(-c2nccc(NCc3cccnc3)n2)c1,Potency,[8],> 20 µM
Cn1cccc1C(=O)N1CCC2(CCCN(C(c3ccccc3)c3ccccc3)C2)CC1,Potency,[8],> 20 µM
CN(C)c1ncc2ncc(=O)n(C3CC3)c2n1,Potency,[8],> 20 µM
N#Cc1cccc(-c2nccc(-n3ccnc3)n2)c1,Potency,[8],> 20 µM
O=C(NC(=S)N1C[C@H]2C[C@H](C1)c1cccc(=O)n1C2)c1ccc(F)cc1,outcome,[14],inactive
same,outcome,[15],inactive
same,outcome,[16],inactive
same,outcome,[17],inactive
same,outcome,[18],inactive
CN(C)c1ncc2nc(-c3cc(F)cc(F)c3)c(=O)n(Cc3cccs3)c2n1,Potency,[8],> 4 µM
COc1ccc(CNc2ncnc3ccc(-c4c(C)noc4C)cc23)c(OC)c1,Potency,[8],> 20 µM
Oc1cc(Cl)c(Cl)c(Cl)c1Cl,Potency,[19],inactive
CS(=O)(=O)N1CCC[C@@]2(CCN(C(=O)Nc3cccc(F)c3)C2)C1,Potency,[8],> 20 µM
Clc1ccc(C(c2ccccc2Cl)C(Cl)(Cl)Cl)cc1 (stereo not drawn),Potency,[7],inactive
CN(C)c1ccc(N=Nc2ccccc2)cc1,outcome,[4],inactive
Cc1nc2cncnc2n(Cc2ccccc2)c1=O,Potency,[8],> 20 µM
